Screening results: PubChem BioAssay, several laboratories
GalR3 antagonist – antagonists of human GalR3. O60755. HEK293 GalR3-CNG cAMP membrane potential fluorescence; galR3 body fused to GalR1 C-terminus. inhibition, % at 3 µM. 360,000 tested, 0.44% active;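 active = inhibition above the screen-wide average plus 3 SD, cut at about 13% in these data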;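 also: forskolin and galanin both at EC90 stimulate the cells; cAMP rise reported by CNG channel membrane potential dye signal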
Target sequence (O60755 1-299 limits assumed): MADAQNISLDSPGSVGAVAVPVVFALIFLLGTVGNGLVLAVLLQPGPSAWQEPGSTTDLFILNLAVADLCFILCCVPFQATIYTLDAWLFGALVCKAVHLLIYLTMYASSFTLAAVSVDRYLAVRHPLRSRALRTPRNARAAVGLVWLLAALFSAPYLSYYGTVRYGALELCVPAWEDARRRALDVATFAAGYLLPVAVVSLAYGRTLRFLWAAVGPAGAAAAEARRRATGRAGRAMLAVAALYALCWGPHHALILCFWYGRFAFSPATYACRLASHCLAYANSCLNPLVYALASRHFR
NR2F2 inh – NR2F2 (human) inhibition, primary screen; HEK293T NGFI-A luciferase reporter, luminescence; inhibition, % at 8.6 µM; 370,000 tested, 0.7% active;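 active = inhibition above a per-plate cutoff, mean inhibition of test wells between control levels plus 3 SD, cut at about 38% in these data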;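 also: cells cotransfected with COUP-TFII expression vector driving the NGFI-A reporter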
Target sequence (P24468 whole entry, looked up): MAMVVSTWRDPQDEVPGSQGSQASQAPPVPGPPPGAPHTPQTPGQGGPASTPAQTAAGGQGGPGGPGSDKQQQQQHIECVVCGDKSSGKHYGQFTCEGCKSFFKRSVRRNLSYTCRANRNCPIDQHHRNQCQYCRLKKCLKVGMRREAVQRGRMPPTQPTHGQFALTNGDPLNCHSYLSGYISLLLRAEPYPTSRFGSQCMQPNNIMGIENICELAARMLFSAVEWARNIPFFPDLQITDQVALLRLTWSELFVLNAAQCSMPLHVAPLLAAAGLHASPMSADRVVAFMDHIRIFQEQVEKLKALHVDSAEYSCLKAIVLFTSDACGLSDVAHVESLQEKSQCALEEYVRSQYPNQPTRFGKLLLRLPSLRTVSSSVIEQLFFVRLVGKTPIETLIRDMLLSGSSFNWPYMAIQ
Gli-Sufu block – antagonists of Gli-Sufu signaling | AID 588413 | Sufu-KO-LIGHT fibroblasts, Gli luciferase reporter luminescence | 340,000 tested, 0.74% active | inhibition, % at 5 µM;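 active = inhibition above about 55%, limit read from the data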
697 NFkB inh – inhibitors of the PMA/ionomycin-induced NF-kB reporter in 697 B cells; 697 B-cell NF-kB luciferase reporter, 16 h; inhibition, % at 4 µM; 330,000 tested, 0.33% active; AID 435022; in the data active = inhibition above about 35%
Jurkat NFkB inh – lowers PMA/ionomycin-induced NF-kB signal in Jurkat cells. PMA/ionomycin-induced NF-kB luciferase reporter, luminescence. inhibition, % at 4 µM. 330,000 tested, 0.53% active. AID 435003; in the data active = inhibition above about 50%
697 NFkB conf – lowers PMA/ionomycin-induced NF-kB signal in 697 B cells; AID 449746; inhibition, % at 4 µM; shares compounds with 697 NFkB inh; 697 B-cell NF-kB luciferase, 16 h; 2,000 tested, 35% active; in the data active = inhibition mostly above about 28%, no sharp cut-off; inactive = mostly below about 22%
Gli-Sufu confirm – Gli-SUFU antagonism confirmation, single concentration. AID 602428. 2,500 tested, 40% active. inhibition, % at 5 µM. shares compounds with Gli-Sufu block. Sufu-KO-LIGHT cells, Gli luciferase reporter, luminescence;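 active = mean inhibition at 5 µM reaching about 45%, limit read from the data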
Gli cytotox – counter-screen for Gli-SUFU antagonists: cytotoxicity; Sufu-KO-LIGHT cells cytotoxicity, ATP luminescence; 2,500 tested, 32% active; shares compounds with Gli-Sufu block; cytotoxicity, % at 5 µM;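 active = mean cytotoxicity at 5 µM above about 25%, limit read from the data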;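 also: cells exposed to compound overnight for roughly 16 to 18 hours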
Wnt3a cs – inhibits Wnt3a reporter, counter-screen for Gli-SUFU antagonists; shares compounds with Gli-Sufu block; 2,500 tested, 20% active; inhibition, % at 6.25 µM; Wnt-LIGHT cells, Wnt3a-driven luciferase reporter, luminescence;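 active = mean inhibition above about 25%, limit read from the data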
GalR3 antag conf – confirmation of human galanin receptor 3 antagonists; 1,600 tested, 59% active; shares compounds with GalR3 antagonist; HEK293 GalR3 CNG cAMP biosensor, membrane potential fluorescence; galR3 fused to GalR1 carboxy tail; challenged with forskolin and galanin at EC90; AID 652245; inhibition, % at 3 µM;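 active = inhibition above the primary screen's cutoff, the mean inhibition of all screened compounds plus 3 SD, cut at about 13% in these data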
CNG parental – acts as nonspecific agonist in parental HEK-CNG cells. HEK293-CNG parental cells, cAMP membrane potential fluorescence; normalised: DMSO wells 0%, forskolin wells 100%. activation, % at 3 µM. 1,600 tested, 10% active. shares compounds with GalR3 antagonist. AID 652268; in the data active = activation above about 1.3%
VP16 Luc counter – inhibits VP16 reporter, flagging COUP-TFII antagonist hits; shares compounds with NR2F2 inh; HEK293 Gal4-VP16 luciferase reporter, luminescence; inhibition, % at 8.5 µM; 2,500 tested, 25% active; in the data active = inhibition above about 13%
NR2F2 inh conf – confirmation of human COUP-TFII (NR2F2) inhibitors. shares compounds with NR2F2 inh. HEK293 NGFI-A luciferase reporter, luminescence. inhibition, % at 8.5 µM. 2,500 tested, 45% active;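 active = mean inhibition over three repeats above a set limit taken from the earlier primary screen, cut at about 38% in these data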
Of the large screens only hits and unclear results are named; the others gave an inactive call (follow-up assays come after a bar, where shown). This is a sample that favours compounds with a hit; in the whole collection about 2% have one here.

O=c1cc(CSc2nnc(-c3cccs3)n2Cc2ccccc2)nc2sc3ccccc3n12	GalR3 antagonist 74, NR2F2 inh 62, Gli-Sufu block 62 | Gli-Sufu confirm 57 | Gli cytotox 33 | Wnt3a cs 37 | GalR3 antag conf 108 | CNG parental inactive | VP16 Luc counter inactive | NR2F2 inh conf inactive
COc1ccc(-c2c[n+]3c(n2-c2ccccc2)SCC3)cc1	NR2F2 inh 57, Gli-Sufu block 76 | Gli-Sufu confirm 80 | Gli cytotox 25 | Wnt3a cs 42 | VP16 Luc counter inactive | NR2F2 inh conf inactive
CSc1ccccc1NC(=O)c1cccs1	none
COc1ccc(COc2ccccc2C(=O)NCc2ccccc2)cc1F	NR2F2 inh 41 | Gli-Sufu confirm inactive | Gli cytotox inactive | Wnt3a cs inactive | VP16 Luc counter inactive | NR2F2 inh conf inactive
c1cncc(C(c2nnnn2C2CCCCC2)N2CCN3CCCC3C2)c1 (stereo not given)	none | Gli-Sufu confirm inactive | Gli cytotox inactive | Wnt3a cs inactive
CCCOc1ccc(Br)cc1CSC(=N)N	GalR3 antagonist 50, NR2F2 inh 54, Gli-Sufu block 61 | Gli-Sufu confirm 56 | Gli cytotox 27 | Wnt3a cs inactive | GalR3 antag conf 95 | CNG parental 5.8 | VP16 Luc counter 15 | NR2F2 inh conf 49
Cc1[nH]c2ccccc2c1/C=C/c1nc2ccccc2c(=O)n1-c1cccc([N+](=O)[O-])c1	none | Gli-Sufu confirm inactive | Gli cytotox inactive | Wnt3a cs inactive
CC(C)c1ccc(/C=C2\SC(=S)N(CCC(=O)N3CCCCC3CCO)C2=O)cc1 (stereo not given)	NR2F2 inh 41, 697 NFkB inh 70 | 697 NFkB conf 71 | VP16 Luc counter inactive | NR2F2 inh conf inactive
NC(=O)c1ccc(N2CCCCC2)c(N2C(=O)C3CC=CCC3C2=O)c1 (stereo not given)	none | Gli-Sufu confirm inactive | Gli cytotox inactive | Wnt3a cs inactive
O=C1NC(=O)C(CSc2ccccc2)(c2ccccc2)N1 (stereo not given)	none (no result: 697 NFkB inh, Jurkat NFkB inh)
Cc1ccc(/C=C2\SC(=S)N(CCCC(=O)Nc3ccccn3)C2=O)cc1	NR2F2 inh 81, 697 NFkB inh 81 | 697 NFkB conf 96 | VP16 Luc counter 40 | NR2F2 inh conf inactive
CCn1cc(CN(C)S(=O)(=O)c2ccc3ccccc3c2)c(C)n1	GalR3 antagonist 71, NR2F2 inh 51 | Gli-Sufu confirm 50 | Gli cytotox inactive | Wnt3a cs 28 | GalR3 antag conf 103 | CNG parental inactive | VP16 Luc counter inactive | NR2F2 inh conf 51
CCN1C(=NCCCOC(C)C)N[C@@H](CCc2ccccc2)[C@H](C(=O)NCCCOC(C)C)[C@H]1C	Gli-Sufu block 56 | Gli-Sufu confirm 57 | Gli cytotox 30 | Wnt3a cs inactive
COc1ccc2nc(NC(=O)Nc3ccccc3OC)sc2c1	none | 697 NFkB conf inactive
COc1ccc2nc(NC(=O)c3ccccc3O)sc2c1	none | 697 NFkB conf inactive
O=C1C(=O)N(Cc2ccc(-c3ccc(F)nc3)cc2)c2ccc(OC(F)(F)F)cc21	none (no result: GalR3 antagonist, Gli-Sufu block, 697 NFkB inh, Jurkat NFkB inh)
COc1ccc(-n2c(-c3ccc(Br)cc3)c[n+]3c2CCc2ccccc2-3)cc1	NR2F2 inh 38, Gli-Sufu block 86, 697 NFkB inh 101 | 697 NFkB conf 47 | VP16 Luc counter 21 | NR2F2 inh conf inactive
Cc1cc(C)c(S(=O)(=O)NCc2ccncc2)c(C)c1	GalR3 antagonist 94, NR2F2 inh 60, Gli-Sufu block 58, 697 NFkB inh 58 | 697 NFkB conf 41 | Gli-Sufu confirm 60 | Gli cytotox 28 | Wnt3a cs 43 | VP16 Luc counter inactive | NR2F2 inh conf 54
Cc1ccc(-n2c(SCC(=O)C(C)(C)C)nnc2-c2cccc(C)c2)cc1	none (no result: GalR3 antagonist, Gli-Sufu block, 697 NFkB inh, Jurkat NFkB inh)
O=C(CCCN1C(=O)/C(=C/c2ccccc2Cl)SC1=S)NNC(=O)c1ccccc1Cl	NR2F2 inh 69, 697 NFkB inh 69 | 697 NFkB conf 65 | VP16 Luc counter 69 | NR2F2 inh conf 71
CCOC(=O)c1cc(CC)sc1NC(=O)C1CC1	none
COc1ccc(OCC(O)Cn2c(=N)n(CCN3CCOCC3)c3ccccc32)cc1 (stereo not given)	Gli-Sufu block 63 | Gli-Sufu confirm inactive | Gli cytotox inactive | Wnt3a cs inactive
CCN(CC)C(=O)OCCc1cc2ccccc2c(=O)o1	none (no result: GalR3 antagonist) | GalR3 antag conf inactive | CNG parental inactive
Cc1cc(C)c(CN2CCN(C(=O)Cn3cnc4c(NCc5ccccc5)ncnc43)CC2)c(C)c1	GalR3 antagonist 105, NR2F2 inh 80, Gli-Sufu block 60, 697 NFkB inh 74 (no result: Jurkat NFkB inh) | 697 NFkB conf 82 | Gli-Sufu confirm 67 | Gli cytotox 42 | Wnt3a cs 39 | GalR3 antag conf 106 | CNG parental inactive | VP16 Luc counter inactive | NR2F2 inh conf 70
Cc1ccc(NC(=O)C2CCCN2S(=O)(=O)c2cccnc2)c(C)c1 (stereo not given)	none (no result: GalR3 antagonist, Gli-Sufu block, 697 NFkB inh, Jurkat NFkB inh)
Cc1sc2ncnc(NCC(O)c3ccc([N+](=O)[O-])cc3)c2c1C (stereo not given)	NR2F2 inh 63, Gli-Sufu block 68 | Gli-Sufu confirm 71 | Gli cytotox 30 | Wnt3a cs inactive | VP16 Luc counter inactive | NR2F2 inh conf 50
CCN(CC)S(=O)(=O)c1cc(C(=O)Nc2cccnc2)ccc1Cl	none
CC1CC(=O)N(c2ccc(C(C)C)cc2)C(=O)C1	none | Gli-Sufu confirm inactive | Gli cytotox inactive | Wnt3a cs inactive
CC(C)Cc1ccc(C(C)C(=O)Nc2cccnc2)cc1 (stereo not given)	NR2F2 inh 46, Gli-Sufu block 66 | Gli-Sufu confirm inactive | Gli cytotox inactive | Wnt3a cs inactive | VP16 Luc counter inactive | NR2F2 inh conf 41
O=C(Cc1ccccc1F)N1CCC(n2nnc3ncccc32)CC1	none (no result: GalR3 antagonist, Gli-Sufu block, 697 NFkB inh, Jurkat NFkB inh)
O=C(Nc1ccc(N2C(=O)CC3(CCCCC3)C2=O)c(Cl)c1)c1ccccn1	none (no result: GalR3 antagonist, Gli-Sufu block, 697 NFkB inh, Jurkat NFkB inh)
c1cncc(C(c2nnnn2C2CCCC2)N2CCCC2)c1 (stereo not given)	none
O=C(NC(Cc1c[nH]c2ccccc12)C(=O)N/N=C/c1ccc(Cl)cc1)c1cccs1 (stereo not given)	none
